According to the supplement of paper PMC12024529:

Each molecule was assayed on HEK293 WT BDD-FVIII-Gluc (assay: secreted FVIII-Gluc luciferase Z-score vs DMSO control; higher = more FVIII-Gluc secretion). Conditions: 5 µM.
Description: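 Natural plant-compound library (480 compounds, ST catalogue IDs) screened on HEK293 cells stably expressing WT BDD-FVIII-Gaussia luciferase fusion at 5 µM. Secreted Gluc activity in the medium is given as a Z-score relative to DMSO controls.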
`COc1cc2cc(Oc3ccc4ccc(=O)oc4c3)c(=O)oc2cc1OC(C)=O` was tested, and the “secreted FVIII-Gluc luciferase Z-score” value was 0.744.
For `N[C@@H](Cc1ccc(O)cc1)C(=O)O`, the “secreted FVIII-Gluc luciferase Z-score” value was 0.446.
With `O=C(O)/C=C/c1ccc(O)c(O)c1` the “secreted FVIII-Gluc luciferase Z-score” value was -0.126.
For `Cc1c(C)c2c(c(C)c1OC(=O)CCC(=O)O)CC[C@@](C)(CCC[C@H](C)CCC[C@H](C)CCCC(C)C)O2`, the “secreted FVIII-Gluc luciferase Z-score” value was 0.648.
With `CC1OC(OCC2OC(Oc3c(-c4ccc(O)c(O)c4)oc4cc(O)cc(O)c4c3=O)C(O)C(O)C2O)C(O)C(O)C1O` (stereo unspecified) the “secreted FVIII-Gluc luciferase Z-score” value was -0.909.
With `COc1cc2cc3c4c(cc(OC)c(OC)c4c2cc1OC)CCN3C` the “secreted FVIII-Gluc luciferase Z-score” value was 0.0768.
In the case of `COc1cc2ccc(=O)oc2c(O)c1O`, the “secreted FVIII-Gluc luciferase Z-score” value is reported as 0.185.
For `N=C(N=C(N)N)N1CCOCC1`, the “secreted FVIII-Gluc luciferase Z-score” value was 0.384.
`CC(=O)Oc1ccc(/C=C/C(=O)CC2OC(Oc3cc(OC(C)=O)c4c(c3)O[C@@H](c3ccc(OC(C)=O)cc3)CC4=O)C(OC(C)=O)C(OC(C)=O)C2OC(C)=O)cc1` (stereo partly specified) was tested, and the “secreted FVIII-Gluc luciferase Z-score” value was 0.201.
With `Cc1cc(=O)cc2oc3cc(N)c(-c4c(C)cc(O)cc4O)c(C)c3nc1-2` the “secreted FVIII-Gluc luciferase Z-score” value was -0.31.
`COc1ccc(OC)c(C2Nc3ccccc3NC3=C2C(=O)CC(C)(C)C3)c1Br` (stereo unspecified) was tested, and the “secreted FVIII-Gluc luciferase Z-score” value was 0.0362.
In the case of `O=C1CC(c2ccc(O)cc2)Oc2cc(O)cc(O)c21` (stereo unspecified), the “secreted FVIII-Gluc luciferase Z-score” value is reported as -0.524.
With `C/C=C(\C)C(=O)OC1CC2(C)OC2C(OC(C)=O)C2(C)CCC(O)(C(C)C)C12` (stereo unspecified) the “secreted FVIII-Gluc luciferase Z-score” value was -0.754.
In the case of `COc1cc2oc(=O)cc(C)c2cc1OC`, the “secreted FVIII-Gluc luciferase Z-score” value is reported as 0.58.
In the case of `CC(=O)Oc1c(C)c(C)c2c(c1C)CCC(C)(CCCC(C)CCCC(C)CCCC(C)C)O2` (stereo unspecified), the “secreted FVIII-Gluc luciferase Z-score” value is reported as 0.728.
For `Cc1cn([C@H]2C[C@H](O)[C@@H](CO)O2)c(=O)[nH]c1=O`, the “secreted FVIII-Gluc luciferase Z-score” value was 0.713.
